Laboratory results taken from the supplement of paper PMC10849652.
Targets with a hit are over-represented here; the source holds about 7,900 in all. About 0.6% of all pairs of compound and target were hits.

Each target was assayed with c1cn2cc(-c3ccc4cn[nH]c4c3)nc(Nc3ccc(N4CCOCC4)cc3)c2n1 [entospletinib] (assay: log2 fold change, soluble protein after heating vs DMSO (PISA); higher = thermal stabilisation; K562 cells, 10 uM, 30 min; active = over 0.2 and 3.5 SD of the protein, either way, in both replicates (recomputed)).
Summary of the method: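 K562 cells at 2×10^6 cells/mL were treated for 30 min with 10 μM compound, and aliquots were heated for 3 min over 48°C-58°C before pooling. Extraction used PBS with 0.5% NP-40 at 4°C, and soluble protein was the supernatant after 21,000xg for 90 min, measured by TMTpro 16plex LC-MS/MS with channel sums equalised. Thermal stability values, relative to control samples and from duplicates, are log2 fold changes.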

Chain of UniProt Q07973 (Q07973 whole entry, looked up): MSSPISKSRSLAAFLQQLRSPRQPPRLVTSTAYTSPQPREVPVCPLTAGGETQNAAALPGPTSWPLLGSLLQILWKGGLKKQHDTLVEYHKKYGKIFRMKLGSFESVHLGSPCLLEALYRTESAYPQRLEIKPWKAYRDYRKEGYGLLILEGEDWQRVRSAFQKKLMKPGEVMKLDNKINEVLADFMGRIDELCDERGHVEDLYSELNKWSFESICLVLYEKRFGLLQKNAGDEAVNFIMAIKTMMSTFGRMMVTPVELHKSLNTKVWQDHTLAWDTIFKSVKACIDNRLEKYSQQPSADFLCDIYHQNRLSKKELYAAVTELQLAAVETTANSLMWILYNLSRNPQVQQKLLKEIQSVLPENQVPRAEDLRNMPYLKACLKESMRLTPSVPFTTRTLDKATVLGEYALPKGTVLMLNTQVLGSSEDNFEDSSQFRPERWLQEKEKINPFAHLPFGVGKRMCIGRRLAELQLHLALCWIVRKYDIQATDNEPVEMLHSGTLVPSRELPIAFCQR
Chain of UniProt Q6UX04 (Q6UX04 whole entry, looked up): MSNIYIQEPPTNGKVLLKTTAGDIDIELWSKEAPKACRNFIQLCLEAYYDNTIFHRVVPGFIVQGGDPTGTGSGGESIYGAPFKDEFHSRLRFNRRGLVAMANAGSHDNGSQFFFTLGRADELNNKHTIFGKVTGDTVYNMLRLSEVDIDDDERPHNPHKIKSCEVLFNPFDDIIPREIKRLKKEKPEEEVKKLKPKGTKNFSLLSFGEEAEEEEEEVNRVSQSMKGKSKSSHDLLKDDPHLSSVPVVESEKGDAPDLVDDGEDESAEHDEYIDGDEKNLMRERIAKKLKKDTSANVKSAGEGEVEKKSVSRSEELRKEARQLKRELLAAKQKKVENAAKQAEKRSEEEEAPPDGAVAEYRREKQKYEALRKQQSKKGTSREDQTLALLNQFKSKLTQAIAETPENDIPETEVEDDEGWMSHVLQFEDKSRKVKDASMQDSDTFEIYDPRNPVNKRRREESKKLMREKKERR
Chain of UniProt Q9Y5Q0 (Q9Y5Q0 whole entry, looked up): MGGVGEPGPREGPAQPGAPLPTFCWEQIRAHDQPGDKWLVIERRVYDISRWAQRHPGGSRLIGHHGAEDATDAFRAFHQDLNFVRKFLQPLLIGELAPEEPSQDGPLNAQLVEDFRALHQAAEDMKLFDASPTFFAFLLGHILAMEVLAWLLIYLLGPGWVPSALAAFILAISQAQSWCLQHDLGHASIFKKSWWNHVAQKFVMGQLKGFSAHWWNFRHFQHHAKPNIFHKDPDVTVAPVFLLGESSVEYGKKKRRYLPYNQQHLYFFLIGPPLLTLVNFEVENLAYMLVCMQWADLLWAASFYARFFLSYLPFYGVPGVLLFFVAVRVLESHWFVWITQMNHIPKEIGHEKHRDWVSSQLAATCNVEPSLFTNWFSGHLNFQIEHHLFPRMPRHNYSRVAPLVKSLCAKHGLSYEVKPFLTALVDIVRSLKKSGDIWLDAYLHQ
Chain of UniProt P50402 (P50402 whole entry, looked up): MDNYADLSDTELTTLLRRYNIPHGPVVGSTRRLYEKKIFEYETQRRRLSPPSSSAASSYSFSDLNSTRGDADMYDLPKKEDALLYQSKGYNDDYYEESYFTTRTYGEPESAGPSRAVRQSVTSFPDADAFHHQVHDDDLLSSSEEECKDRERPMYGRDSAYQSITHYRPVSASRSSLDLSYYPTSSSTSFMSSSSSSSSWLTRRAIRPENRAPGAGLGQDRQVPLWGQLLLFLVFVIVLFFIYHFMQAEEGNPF
Chain of UniProt P09622 (P09622 whole entry, looked up): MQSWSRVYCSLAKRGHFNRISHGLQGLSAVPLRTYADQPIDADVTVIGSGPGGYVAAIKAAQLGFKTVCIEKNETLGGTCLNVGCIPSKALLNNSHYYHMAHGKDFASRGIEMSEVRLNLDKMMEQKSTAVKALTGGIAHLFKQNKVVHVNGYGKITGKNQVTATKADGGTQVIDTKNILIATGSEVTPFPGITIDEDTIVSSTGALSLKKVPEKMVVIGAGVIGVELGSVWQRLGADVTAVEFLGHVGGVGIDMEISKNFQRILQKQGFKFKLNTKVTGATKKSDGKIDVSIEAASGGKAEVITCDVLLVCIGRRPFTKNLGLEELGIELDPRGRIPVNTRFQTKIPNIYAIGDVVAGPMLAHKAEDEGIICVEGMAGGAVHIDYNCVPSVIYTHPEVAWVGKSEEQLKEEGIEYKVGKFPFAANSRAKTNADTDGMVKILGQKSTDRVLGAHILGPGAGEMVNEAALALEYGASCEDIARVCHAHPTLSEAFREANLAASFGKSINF
Chain of UniProt Q6P1L5 (Q6P1L5 whole entry, looked up): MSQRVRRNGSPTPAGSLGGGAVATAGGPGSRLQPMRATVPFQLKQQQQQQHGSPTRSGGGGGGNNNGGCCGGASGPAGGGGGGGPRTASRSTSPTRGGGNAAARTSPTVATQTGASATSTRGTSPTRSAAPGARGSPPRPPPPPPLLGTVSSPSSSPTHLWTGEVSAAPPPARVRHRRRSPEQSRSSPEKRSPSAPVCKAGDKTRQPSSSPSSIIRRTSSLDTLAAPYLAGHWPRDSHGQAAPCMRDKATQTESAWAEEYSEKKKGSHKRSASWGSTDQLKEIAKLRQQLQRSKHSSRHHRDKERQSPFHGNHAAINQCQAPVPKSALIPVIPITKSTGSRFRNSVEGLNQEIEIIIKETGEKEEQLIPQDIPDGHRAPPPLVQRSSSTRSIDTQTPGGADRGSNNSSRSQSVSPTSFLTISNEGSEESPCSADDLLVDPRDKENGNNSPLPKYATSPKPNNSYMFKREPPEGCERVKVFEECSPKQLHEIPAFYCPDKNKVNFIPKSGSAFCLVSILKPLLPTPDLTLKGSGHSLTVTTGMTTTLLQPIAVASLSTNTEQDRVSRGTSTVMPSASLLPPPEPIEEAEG
Chain of UniProt P29692 (P29692 whole entry, looked up): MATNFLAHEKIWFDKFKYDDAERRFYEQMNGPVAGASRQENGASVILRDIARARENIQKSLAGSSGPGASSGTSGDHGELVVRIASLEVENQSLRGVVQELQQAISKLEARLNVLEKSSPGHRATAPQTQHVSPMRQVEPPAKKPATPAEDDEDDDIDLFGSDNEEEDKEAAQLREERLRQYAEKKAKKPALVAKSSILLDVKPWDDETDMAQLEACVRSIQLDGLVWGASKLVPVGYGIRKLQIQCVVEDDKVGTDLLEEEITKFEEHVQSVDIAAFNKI
Chain of UniProt Q9NZN4 (Q9NZN4 whole entry, looked up): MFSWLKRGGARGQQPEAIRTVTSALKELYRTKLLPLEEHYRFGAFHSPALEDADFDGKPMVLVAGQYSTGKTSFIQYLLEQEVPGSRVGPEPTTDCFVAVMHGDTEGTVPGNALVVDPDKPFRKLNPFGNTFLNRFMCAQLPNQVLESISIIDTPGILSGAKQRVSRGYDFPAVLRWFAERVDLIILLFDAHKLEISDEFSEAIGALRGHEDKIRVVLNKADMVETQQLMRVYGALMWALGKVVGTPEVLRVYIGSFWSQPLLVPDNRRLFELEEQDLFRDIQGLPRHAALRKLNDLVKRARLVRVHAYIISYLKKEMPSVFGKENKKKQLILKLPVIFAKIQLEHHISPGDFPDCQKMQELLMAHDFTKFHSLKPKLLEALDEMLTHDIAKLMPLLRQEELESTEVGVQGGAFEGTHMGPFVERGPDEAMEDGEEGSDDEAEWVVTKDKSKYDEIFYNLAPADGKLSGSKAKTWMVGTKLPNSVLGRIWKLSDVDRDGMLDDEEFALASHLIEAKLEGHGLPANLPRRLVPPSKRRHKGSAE
Chain of UniProt Q9NRY5 (Q9NRY5 whole entry, looked up): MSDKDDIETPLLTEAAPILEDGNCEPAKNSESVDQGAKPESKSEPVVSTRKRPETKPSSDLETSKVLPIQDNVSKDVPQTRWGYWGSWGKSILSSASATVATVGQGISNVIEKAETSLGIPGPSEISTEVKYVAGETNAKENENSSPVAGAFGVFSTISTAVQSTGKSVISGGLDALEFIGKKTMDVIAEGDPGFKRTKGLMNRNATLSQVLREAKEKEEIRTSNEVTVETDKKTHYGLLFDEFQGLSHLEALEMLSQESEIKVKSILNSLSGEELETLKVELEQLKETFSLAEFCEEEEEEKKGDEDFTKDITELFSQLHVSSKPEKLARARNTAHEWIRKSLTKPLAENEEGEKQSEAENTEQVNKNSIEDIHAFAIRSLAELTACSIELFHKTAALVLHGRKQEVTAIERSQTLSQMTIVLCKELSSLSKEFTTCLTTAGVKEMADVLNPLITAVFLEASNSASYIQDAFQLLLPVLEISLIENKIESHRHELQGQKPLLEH
Chain of UniProt P98173 (P98173 whole entry, looked up): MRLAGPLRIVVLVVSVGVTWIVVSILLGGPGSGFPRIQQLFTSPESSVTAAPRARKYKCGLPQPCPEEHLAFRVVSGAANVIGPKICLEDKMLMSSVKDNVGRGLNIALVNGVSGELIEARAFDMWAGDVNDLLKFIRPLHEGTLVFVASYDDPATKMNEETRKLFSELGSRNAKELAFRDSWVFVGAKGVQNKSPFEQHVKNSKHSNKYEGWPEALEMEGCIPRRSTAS
Chain of UniProt P39656 (P39656 whole entry, looked up): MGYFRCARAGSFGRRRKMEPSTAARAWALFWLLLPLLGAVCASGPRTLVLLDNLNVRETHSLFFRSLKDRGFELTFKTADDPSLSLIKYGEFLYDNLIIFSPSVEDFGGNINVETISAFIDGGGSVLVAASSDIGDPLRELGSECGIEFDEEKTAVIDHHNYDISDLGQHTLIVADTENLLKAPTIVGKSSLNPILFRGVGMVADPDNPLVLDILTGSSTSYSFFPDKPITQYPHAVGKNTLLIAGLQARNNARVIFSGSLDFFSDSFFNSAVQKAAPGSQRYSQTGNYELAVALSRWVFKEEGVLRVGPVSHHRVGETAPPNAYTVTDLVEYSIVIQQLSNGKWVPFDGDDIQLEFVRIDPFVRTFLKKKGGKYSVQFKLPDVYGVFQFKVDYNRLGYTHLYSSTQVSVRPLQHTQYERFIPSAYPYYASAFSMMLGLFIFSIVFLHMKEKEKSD

log2 fold change, inactive:
DLD (UniProt P09622) 0.051
FAM114A2 (UniProt Q9NRY5) -0.022
FAM117B (UniProt Q6P1L5) 0.009
EPHX2 (UniProt P34913) 0.05
DOHH (UniProt Q9BU89) 0.1
DTWD1 (UniProt Q8N5C7) 0.039
DNAJC7 (UniProt Q99615) -0.034
FAM3A (UniProt P98173) 0.023
EMD (UniProt P50402) 0.102
DDOST (UniProt P39656) -0.014
DOCK8 (UniProt Q8NF50) -0.044
ENTPD7 (UniProt Q9NQZ7) 0.096
EHD2 (UniProt Q9NZN4) -0.038
DHCR7 (UniProt Q9UBM7) -0.045
EDC4 (UniProt Q6P2E9) 0.044
CWC27 (UniProt Q6UX04) -0.019
FADS3 (UniProt Q9Y5Q0) 0.035
DPYSL2 (UniProt Q16555) -0.015
DDX4 (UniProt Q9NQI0) 0.276
EEF1D isoform 2 (UniProt P29692) 0.031
DAXX (UniProt Q9UER7) -0.025
DSN1 (UniProt Q9H410) -0.044
CTSC (UniProt P53634) -0.047
CYP24A1 (UniProt Q07973) 0.019
